In publication PMC7862700, “An all-to-all approach to the identification of sequence-specific readers for epigenetic DNA modifications on cytosine”:

Legend:
Experiment in all cases: DAPPL (digital affinity profiling via proximity ligation, sequencing); 10 mM Tris-HCl pH 7.5, 50 mM NaCl, 1 mM DTT, 4% glycerol, room temperature, 30 min; GST-TFs on glutathione beads, 16-mer random dsDNA library, 0.1% formaldehyde crosslink after washing; high values mean tight binding
Details in all cases: protein: recombinant; tags: N-terminal GST; dsDNA, one strand shown
FLI1 = molecular target: T1, FLI1 (Homo sapiens, UniProt Q01543 1-452)
T1 sequence: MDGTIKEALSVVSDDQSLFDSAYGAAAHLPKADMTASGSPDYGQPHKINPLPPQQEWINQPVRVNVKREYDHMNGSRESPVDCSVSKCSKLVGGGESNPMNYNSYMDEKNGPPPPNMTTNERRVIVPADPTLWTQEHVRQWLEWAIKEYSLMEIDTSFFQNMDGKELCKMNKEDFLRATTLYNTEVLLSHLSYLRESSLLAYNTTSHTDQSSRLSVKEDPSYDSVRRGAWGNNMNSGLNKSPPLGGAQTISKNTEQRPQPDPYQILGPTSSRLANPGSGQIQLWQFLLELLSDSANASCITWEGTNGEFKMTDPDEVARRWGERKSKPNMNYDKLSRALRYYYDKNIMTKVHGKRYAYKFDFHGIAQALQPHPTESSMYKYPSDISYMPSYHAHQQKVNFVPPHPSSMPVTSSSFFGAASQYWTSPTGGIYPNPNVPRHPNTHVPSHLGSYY
Outline: (§1)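 Binding signal is each hexamer's read frequency for a factor divided by its frequency in the tag-only sample. The factors were GST-fused human transcription factors from yeast, captured on glutathione beads, DNA-barcoded and pooled with that sample. Pools were incubated with 200 nmole of a random double-stranded 16-mer DNA library in Tris/NaCl/DTT/glycerol buffer at room temperature for 30 min, then washed, crosslinked with 0.1% formaldehyde, proximity-ligated with BsaI/T4 ligase (1 h, 37 °C), PCR-amplified and sequenced on an Illumina NextSeq500.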

ELK1 = molecular target: T2, ELK1 (Homo sapiens, UniProt P19419 1-428)
T2 sequence: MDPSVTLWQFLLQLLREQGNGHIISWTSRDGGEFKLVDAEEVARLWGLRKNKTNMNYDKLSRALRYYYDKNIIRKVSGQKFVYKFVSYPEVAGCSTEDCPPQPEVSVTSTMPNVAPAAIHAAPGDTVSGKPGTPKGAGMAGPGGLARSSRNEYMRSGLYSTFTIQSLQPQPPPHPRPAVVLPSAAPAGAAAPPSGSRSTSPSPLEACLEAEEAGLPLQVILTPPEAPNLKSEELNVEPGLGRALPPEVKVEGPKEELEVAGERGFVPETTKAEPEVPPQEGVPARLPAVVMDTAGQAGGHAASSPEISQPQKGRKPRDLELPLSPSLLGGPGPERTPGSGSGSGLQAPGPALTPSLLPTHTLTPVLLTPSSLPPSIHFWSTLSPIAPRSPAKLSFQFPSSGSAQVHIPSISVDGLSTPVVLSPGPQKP
Outline: as §1

GABPA = molecular target: T3, GABPA (Homo sapiens, UniProt Q06546 1-454)
T3 sequence: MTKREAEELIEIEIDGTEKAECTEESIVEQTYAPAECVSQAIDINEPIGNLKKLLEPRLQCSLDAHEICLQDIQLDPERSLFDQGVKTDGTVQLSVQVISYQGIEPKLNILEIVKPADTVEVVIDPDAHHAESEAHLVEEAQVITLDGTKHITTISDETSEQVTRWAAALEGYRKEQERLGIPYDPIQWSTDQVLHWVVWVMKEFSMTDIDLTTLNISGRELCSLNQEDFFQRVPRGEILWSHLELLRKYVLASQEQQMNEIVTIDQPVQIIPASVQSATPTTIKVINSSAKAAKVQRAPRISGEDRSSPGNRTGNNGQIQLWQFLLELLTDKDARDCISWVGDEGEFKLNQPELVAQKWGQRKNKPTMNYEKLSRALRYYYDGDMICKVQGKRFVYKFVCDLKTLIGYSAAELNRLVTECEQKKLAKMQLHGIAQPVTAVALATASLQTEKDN
Outline: as §1

ERG = molecular target: T4, ERG (Homo sapiens, UniProt P11308 1-479)
T4 sequence: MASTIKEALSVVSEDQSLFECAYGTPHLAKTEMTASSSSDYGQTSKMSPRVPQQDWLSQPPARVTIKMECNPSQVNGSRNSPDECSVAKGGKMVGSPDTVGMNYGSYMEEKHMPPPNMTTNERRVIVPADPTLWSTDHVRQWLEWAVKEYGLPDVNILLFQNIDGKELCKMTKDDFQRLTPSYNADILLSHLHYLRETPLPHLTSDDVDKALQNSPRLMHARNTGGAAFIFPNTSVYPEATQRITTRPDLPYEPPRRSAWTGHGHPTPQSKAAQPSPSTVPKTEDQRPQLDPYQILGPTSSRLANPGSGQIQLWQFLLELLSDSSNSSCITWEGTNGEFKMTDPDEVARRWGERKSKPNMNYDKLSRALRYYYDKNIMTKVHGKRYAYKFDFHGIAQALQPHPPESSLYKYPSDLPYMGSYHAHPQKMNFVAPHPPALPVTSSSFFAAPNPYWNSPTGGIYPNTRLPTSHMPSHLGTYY
Outline: as §1

ELF1 = ELF1 (Homo sapiens, UniProt P32519 1-619)
Outline: as §1

EHF = molecular target: T5, EHF (Homo sapiens, UniProt Q9NZC4 1-300)
T5 sequence: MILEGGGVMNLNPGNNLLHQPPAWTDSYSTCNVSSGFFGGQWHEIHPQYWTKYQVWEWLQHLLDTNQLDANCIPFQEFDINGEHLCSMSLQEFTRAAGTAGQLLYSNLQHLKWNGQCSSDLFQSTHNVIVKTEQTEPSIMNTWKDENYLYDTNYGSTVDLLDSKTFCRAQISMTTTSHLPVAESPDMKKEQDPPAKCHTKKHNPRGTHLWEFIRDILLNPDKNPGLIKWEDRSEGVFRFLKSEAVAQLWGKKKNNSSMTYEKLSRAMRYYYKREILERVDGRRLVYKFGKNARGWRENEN
Outline: as §1

SPI1 = SPI1 (Homo sapiens, UniProt P17947 1-270)
Outline: as §1

SPIB = SPIB (Homo sapiens, UniProt Q01892 1-262)
Outline: as §1

ELK3 = molecular target: T6, ELK3 (Homo sapiens, UniProt P41970 1-407)
T6 sequence: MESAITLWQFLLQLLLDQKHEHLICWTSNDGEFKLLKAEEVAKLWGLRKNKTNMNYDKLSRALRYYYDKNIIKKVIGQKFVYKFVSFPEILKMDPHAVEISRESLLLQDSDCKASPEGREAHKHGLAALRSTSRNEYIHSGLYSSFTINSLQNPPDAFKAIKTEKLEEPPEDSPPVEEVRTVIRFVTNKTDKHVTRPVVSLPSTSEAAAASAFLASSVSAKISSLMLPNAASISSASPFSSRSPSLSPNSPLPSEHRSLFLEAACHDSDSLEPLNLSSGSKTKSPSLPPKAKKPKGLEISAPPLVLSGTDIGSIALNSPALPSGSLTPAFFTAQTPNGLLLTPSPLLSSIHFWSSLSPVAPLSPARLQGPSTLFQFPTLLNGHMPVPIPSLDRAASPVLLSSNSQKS
Outline: as §1

Chain of ELF1 (P32519 whole entry): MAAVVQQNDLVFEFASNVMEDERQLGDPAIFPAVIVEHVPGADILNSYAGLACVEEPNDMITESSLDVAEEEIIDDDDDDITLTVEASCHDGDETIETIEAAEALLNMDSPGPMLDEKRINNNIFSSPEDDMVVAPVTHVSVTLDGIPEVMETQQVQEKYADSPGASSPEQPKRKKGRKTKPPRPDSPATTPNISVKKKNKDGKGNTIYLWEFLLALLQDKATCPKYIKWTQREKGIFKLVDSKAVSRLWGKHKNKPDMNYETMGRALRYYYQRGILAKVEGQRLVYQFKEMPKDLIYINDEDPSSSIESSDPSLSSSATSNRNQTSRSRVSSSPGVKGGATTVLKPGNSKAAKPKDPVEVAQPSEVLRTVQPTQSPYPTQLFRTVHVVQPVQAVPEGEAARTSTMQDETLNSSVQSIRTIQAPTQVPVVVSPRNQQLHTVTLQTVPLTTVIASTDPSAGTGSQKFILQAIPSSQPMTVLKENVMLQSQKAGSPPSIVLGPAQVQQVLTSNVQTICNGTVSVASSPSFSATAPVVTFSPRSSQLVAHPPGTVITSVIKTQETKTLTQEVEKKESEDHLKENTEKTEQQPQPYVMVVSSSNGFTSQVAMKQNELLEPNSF
Chain of SPIB (Q01892 whole entry): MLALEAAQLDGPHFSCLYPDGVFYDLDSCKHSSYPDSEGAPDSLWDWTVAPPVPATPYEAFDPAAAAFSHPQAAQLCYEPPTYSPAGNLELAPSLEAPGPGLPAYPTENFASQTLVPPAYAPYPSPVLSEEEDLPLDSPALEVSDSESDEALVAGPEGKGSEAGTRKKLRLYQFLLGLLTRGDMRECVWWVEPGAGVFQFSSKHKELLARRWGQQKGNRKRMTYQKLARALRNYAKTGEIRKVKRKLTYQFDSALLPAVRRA

Row | Sequence | binding signal (FLI1) | binding signal (ELK1) | binding signal (GABPA) | binding signal (ERG) | binding signal (ELF1) | binding signal (EHF) | binding signal (SPI1) | binding signal (SPIB) | binding signal (ELK3)
1 | AATGAC | 1.36 fold enrichment (6-mer frequency, TF over GST control) | 1.52 fold enrichment (6-mer frequency, TF over GST control) | 1.43 fold enrichment (6-mer frequency, TF over GST control) | 1.42 fold enrichment (6-mer frequency, TF over GST control) | 1.36 fold enrichment (6-mer frequency, TF over GST control) | 1.35 fold enrichment (6-mer frequency, TF over GST control) | 1.36 fold enrichment (6-mer frequency, TF over GST control) | 1.39 fold enrichment (6-mer frequency, TF over GST control) | 1.44 fold enrichment (6-mer frequency, TF over GST control)
2 | CATTTG | 1.23 fold enrichment (6-mer frequency, TF over GST control) | 1.32 fold enrichment (6-mer frequency, TF over GST control) | 1.28 fold enrichment (6-mer frequency, TF over GST control) | 1.21 fold enrichment (6-mer frequency, TF over GST control) | 1.24 fold enrichment (6-mer frequency, TF over GST control) | 1.27 fold enrichment (6-mer frequency, TF over GST control) | 1.29 fold enrichment (6-mer frequency, TF over GST control) | 1.28 fold enrichment (6-mer frequency, TF over GST control) | 1.2 fold enrichment (6-mer frequency, TF over GST control)
3 | AACATT | 1.37 fold enrichment (6-mer frequency, TF over GST control) | 1.26 fold enrichment (6-mer frequency, TF over GST control) | 1.35 fold enrichment (6-mer frequency, TF over GST control) | 1.25 fold enrichment (6-mer frequency, TF over GST control) | 1.29 fold enrichment (6-mer frequency, TF over GST control) | 1.33 fold enrichment (6-mer frequency, TF over GST control) | 1.17 fold enrichment (6-mer frequency, TF over GST control) | 1.34 fold enrichment (6-mer frequency, TF over GST control) | 1.25 fold enrichment (6-mer frequency, TF over GST control)
4 | CCATAA | 1.15 fold enrichment (6-mer frequency, TF over GST control) | 1.15 fold enrichment (6-mer frequency, TF over GST control) | 1.19 fold enrichment (6-mer frequency, TF over GST control) | 1.17 fold enrichment (6-mer frequency, TF over GST control) | 1.15 fold enrichment (6-mer frequency, TF over GST control) | 1.05 fold enrichment (6-mer frequency, TF over GST control) | 1.17 fold enrichment (6-mer frequency, TF over GST control) | 1.16 fold enrichment (6-mer frequency, TF over GST control) | 1.22 fold enrichment (6-mer frequency, TF over GST control)
5 | ACATCT | 1.39 fold enrichment (6-mer frequency, TF over GST control) | 1.35 fold enrichment (6-mer frequency, TF over GST control) | 1.35 fold enrichment (6-mer frequency, TF over GST control) | 1.34 fold enrichment (6-mer frequency, TF over GST control) | 1.38 fold enrichment (6-mer frequency, TF over GST control) | 1.3 fold enrichment (6-mer frequency, TF over GST control) | 1.4 fold enrichment (6-mer frequency, TF over GST control) | 1.27 fold enrichment (6-mer frequency, TF over GST control) | 1.44 fold enrichment (6-mer frequency, TF over GST control)
6 | ATCGAT | 1.16 fold enrichment (6-mer frequency, TF over GST control) | 1.1 fold enrichment (6-mer frequency, TF over GST control) | 1.19 fold enrichment (6-mer frequency, TF over GST control) | 1.15 fold enrichment (6-mer frequency, TF over GST control) | 1.15 fold enrichment (6-mer frequency, TF over GST control) | 1.19 fold enrichment (6-mer frequency, TF over GST control) | 1.21 fold enrichment (6-mer frequency, TF over GST control) | 1.12 fold enrichment (6-mer frequency, TF over GST control) | 1.1 fold enrichment (6-mer frequency, TF over GST control)
7 | TTCCTT | 1.88 fold enrichment (6-mer frequency, TF over GST control) | 1.79 fold enrichment (6-mer frequency, TF over GST control) | 1.84 fold enrichment (6-mer frequency, TF over GST control) | 2.11 fold enrichment (6-mer frequency, TF over GST control) | 1.96 fold enrichment (6-mer frequency, TF over GST control) | 2.02 fold enrichment (6-mer frequency, TF over GST control) | 2.25 fold enrichment (6-mer frequency, TF over GST control) | 2.01 fold enrichment (6-mer frequency, TF over GST control) | 2.09 fold enrichment (6-mer frequency, TF over GST control)
8 | CTCTAT | 1.09 fold enrichment (6-mer frequency, TF over GST control) | 1.22 fold enrichment (6-mer frequency, TF over GST control) | 1.2 fold enrichment (6-mer frequency, TF over GST control) | 1.17 fold enrichment (6-mer frequency, TF over GST control) | 1.22 fold enrichment (6-mer frequency, TF over GST control) | 1.09 fold enrichment (6-mer frequency, TF over GST control) | 1.16 fold enrichment (6-mer frequency, TF over GST control) | 1.17 fold enrichment (6-mer frequency, TF over GST control) | 1.11 fold enrichment (6-mer frequency, TF over GST control)
